Screening data: PubChem BioAssay, National Center for Advancing Translational Sciences (NCATS)
Hits are enriched below; roughly 10% of the tested compounds scored in any of these assays.
MmCpn inh: Inhibitors of TCP-1 ring complex (TRiC) of Methanococcus maripaludis (MmCpn): qHTS; Chaperonin Mm-Cpn (Methanococcus maripaludis); purified Mm-Cpn ATPase, ADP Transcreener TR-FRET; Potency, µM (doses to about 76.9 µM), for the others: top-dose activity, negative = inhibition, hits mostly inhibitors; hit rate 0.031% among 330,000; AID 504842, 2011; note: potency is the fitted concentration of half-maximal effect; nearly all actives have a fitted effect of over 80% in size
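ATPase read-out: TR-FRET ADP immunoassay (anti-ADP Eu cryptate vs ADP-d2), ex 320 nm, em 590/665 nm; signal drops as ADP forms. Enzyme 25 nM, ATP 10 uM, 30 min at 37°C after 10 min compound preincubation.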
PLK1 PBD inh: qHTS for Inhibitors of PLK1-PDB (polo-like kinase 1 - polo-box domain): Primary Screen; Serine/threonine-protein kinase PLK1 (Homo sapiens), P53350; Plk1 PBD binding of FITC phosphopeptide, fluorescence polarization; Potency, µM, inactives show max response, negative = inhibition, hits mostly inhibitors; hit rate 2.8% among 360,000; note: potency is the fitted concentration of half-maximal effect; series mostly up to about 57 µM; nearly all actives have a fitted effect of over 65% in size
G9a block: qHTS Assay for Inhibitors of Histone Lysine Methyltransferase G9a; G9a H3K9 monomethylation, AlphaScreen, 2 h; Potency, µM (doses to about 102 µM), for the others: at the top dose activity, negative = inhibition, most hits filed as inhibitors; hit rate 8.8% among 350,000; note: potency is the fitted concentration of half-maximal effect; nearly all actives have a fitted effect of over 75% in size
Target sequence (Q96KQ7 913-1193 limits assumed): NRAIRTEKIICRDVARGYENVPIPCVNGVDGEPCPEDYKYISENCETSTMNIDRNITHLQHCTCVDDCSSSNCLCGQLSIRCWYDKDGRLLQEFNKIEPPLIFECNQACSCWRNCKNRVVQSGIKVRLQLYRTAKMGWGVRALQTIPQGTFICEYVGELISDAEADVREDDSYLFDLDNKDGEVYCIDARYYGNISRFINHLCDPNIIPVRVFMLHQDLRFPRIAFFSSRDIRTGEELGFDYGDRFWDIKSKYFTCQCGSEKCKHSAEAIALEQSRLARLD
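Enzyme 20 nM + cpd, 15 min RT; add b-H3K9 pep 500 nM / SAM 20 uM; 2 h RT; anti-H3K9me1 Ab 0.5 ug/mL + SA donor / anti-rabbit acceptor beads 20 ug/mL each, 10 min; AlphaScreen read.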
Sfp PPTase inh: qHTS Assay for Inhibitors of Bacillus subtilis Sfp phosphopantetheinyl transferase (PPTase) | 4'-phosphopantetheinyl transferase ffp (Bacillus subtilis), Q9F4F7 | Biochemical Sfp PPTase activity, qHTS | Potency, µM, for inactives: largest response in the series, negative = inhibition, most hits filed as inhibitors | hit rate 3.5% among 310,000;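 note: the enzyme is Sfp with the accession as filed and its product quenches rhodamine fluorescence; potency is the fitted concentration of half-maximal effect; 0% = enzyme reaction without inhibitor and -100% = no enzyme wells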
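Fluorescence-quenching assay with 15 nM Sfp, 5 uM rhodamine-CoA and 12.5 uM BHQ-2-labelled ybbR peptide in pH 7.6 Hepes/MgCl2 buffer. Enzyme was pre-incubated with compound for 15 min at room temperature. Rate was taken from the 30-min fluorescence change (525/598 nm).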
CCT chaperon mod: High-Throughput Screening for Modulators of Cytosolic Chaperonin Activity | hit rate 0.3% among 360,000 | activity change, % (no concentration beside the values), hits read low | purified chaperonin ATPase assay, HTRF ADP detection, 30 min; in the data active = activity change below about -30%
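TRiC at 40 or 20 nM final (batch-dependent) in 30 mM Tris pH 7.4, 100 mM KCl, 5 mM MgCl2, 1 mM DTT, with compound at single 76 uM and 10 uM ATP, 30 min at 37 deg C. ADP detected by HTRF Transcreener, 665/615 ratio.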
VDR inhibitor: Inhibitors of the vitamin D receptor (VDR): qHTS. AID 504847, 2011. Vitamin D3 receptor (Homo sapiens), P11473. VDR-SRC2-3 peptide fluorescence polarization, 2 h. Potency, µM, for inactives: max response, negative = inhibition, actives largely listed as inhibitors. hit rate 0.93% among 400,000; note: potency is the fitted concentration of half-maximal effect
Target sequence (P11473 whole entry, looked up): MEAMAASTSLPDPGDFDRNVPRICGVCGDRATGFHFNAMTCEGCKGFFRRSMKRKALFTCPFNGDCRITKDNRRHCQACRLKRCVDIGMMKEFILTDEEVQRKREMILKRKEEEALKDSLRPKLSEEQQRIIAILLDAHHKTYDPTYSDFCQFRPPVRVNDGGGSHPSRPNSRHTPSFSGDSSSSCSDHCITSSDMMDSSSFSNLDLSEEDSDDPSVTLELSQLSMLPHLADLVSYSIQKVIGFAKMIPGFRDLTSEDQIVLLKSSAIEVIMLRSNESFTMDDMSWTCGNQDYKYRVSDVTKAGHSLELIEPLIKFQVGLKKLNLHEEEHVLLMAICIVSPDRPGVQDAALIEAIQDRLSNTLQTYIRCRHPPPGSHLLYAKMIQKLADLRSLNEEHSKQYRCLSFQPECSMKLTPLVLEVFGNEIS
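Fluorescence polarization assay of small-molecule disruption of VDR binding to coregulator peptide SRC2-3. Compounds and controls pin-transferred, then read after 2 h incubation at ambient room temperature.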
The depositor's hits bear a star; u = inconclusive; x = no result given; [ ] = remark or other dose. Unless noted, calls come from the whole dose curve; as a rule, active = well fitted curve in the direction sought with a large enough effect; inconclusive = small, poorly fitted or top-dose-only effect, or another doubt; inactive = no such curve, though single readings can be large; an effect the other way counts as inactive or inconclusive. Unless noted, % is set by controls: 0 for no effect and ±100 for the full control effect.

SMILES	MmCpn inh	PLK1 PBD inh	G9a block	Sfp PPTase inh	CCT chaperon mod	VDR inhibitor
Cc1ccc(NC(=S)NNC(=S)Nc2cccc(C(F)(F)F)c2)cc1	1%	19µM*	20µM*	28µM*	6	28µM*
CCOC(=O)c1cccc(NC(=O)CCS(=O)(=O)c2ccc3c(c2)CC(=O)N3C)c1	x	x	-1%[59 µM]	x	x	3%
Cc1ccccc1SCC(=O)OCC(=O)N(C)c1c(N)n(Cc2ccccc2)c(=O)[nH]c1=O	-1%	-1%	10µM*	x	0	-1%
Cc1ccc(NC(=O)c2cc(-c3ccc(F)cc3)on2)cc1C	2%	24µM*	22%[59 µM]	24%	-3	-30%
COc1ccccc1N1CCN(C(=O)CSc2nc(-c3ccccc3)cc(=O)[nH]2)CC1	2%	-8%	-19%[59 µM]	20%	1	-5%
COc1ccc(-n2cc(-c3ccccc3)c3c(NCCc4ccc(OC)c(OC)c4)ncnc32)cc1	x	x	u	x	x	4%
COC(=O)C1=C(O)/C(=C/c2ccc(OCC(=O)Nc3ccc(OC)cc3)cc2)N=C1C	x	-4%	x	x	0	x
Cc1ccccc1C(=O)NNC(=O)C(C)N1C(=O)c2ccccc2C1=O (configuration not stated)	2%	-7%	11µM*	u	2	18%
COc1ccc(NC(=O)CN2C(=O)C(C)SC(C)C2=O)cc1 (configuration not stated)	-14%	-14%	33%[59 µM]	6%	1	17%
CSc1nncc(-c2ccccc2)n1	-2%	6%	6%	1%	-4	-1%
COC(=O)N1[C@H]2CC[C@@]3(C)C=C(C)O[C@]1(C)C3c1ccccc12	x	x	x	-4%	x	-3%
Cc1cc(C(=O)NNc2ccccc2F)no1	1%	5%	40µM*	6%	1	2%
COc1cccc2cc(C(=O)C3=C(O)C(=O)N(CCN4CCOCC4)C3c3ccc(C(C)(C)C)cc3)oc12 (configuration not stated)	-8%	-25%	32µM*	2%	-12	-11%
Cc1ccc(Oc2ccc(NC(=O)CSc3n[nH]c(N)n3)cc2)cc1	-3%	-3%	u	-22%	-1	-24%
CC(Sc1nnc(-c2cccnc2)n1N)C(=O)Nc1ccc2c(c1)OCCO2 (configuration not stated)	1%	-12%	56µM*	x	2	-6%
O=[N+]([O-])c1cnc(Sc2ccncn2)s1	-1%	0.67µM*	10µM*	u	-1	22µM*
O=c1[nH]c(-c2ccc(F)cc2)nc2c1sc(=S)n2-c1ccccc1	1%	u	40µM*	-11%	2	6%
CC(C)(C)c1nnc(NC(=O)C2CC(=O)N(CCc3ccc(F)cc3)C2)s1 (configuration not stated)	-1%	u	32µM*	u	-1	-13%
Cn1c(NCc2ccccc2)nc2c1c(=O)n(Cc1ccc(Br)cc1)c(=O)n2C	-1%	-2%	u	4%	-1	13%
COc1ccc(N2C(=O)C3CCCN3C2c2cccc(C)c2)cc1Cl (configuration not stated)	3%	2%	u	8%	0	-2%
O=C(NCCc1ccccc1)c1ccc(CS(=O)(=O)Cc2ccccc2Cl)o1	x	x	-31%[59 µM]	x	x	-5%
CC(=O)NC1C(=O)N=C(SCC(=O)Nc2ccc(C(F)(F)F)cc2Cl)NC1=O (configuration not stated)	1%	-12%	u	-10%	-53*	6%
C/C(=N\NC(=O)c1ccccc1C)c1cccnc1	-3%	-9%	24%	7%	-3	-21%
CCc1c(O)nc(SC2CC(=O)N(c3ccccc3)C2=O)[nH]c1=O (configuration not stated)	0%	-1%	38%[0.501 µM]	u	1	-14%
Cc1ccc(NC(=S)N(CCCN2CCOCC2)Cc2ccccn2)cc1Cl	-2%	-4%	35%[59 µM]	32µM*	-1	-14%
SMILES	MmCpn inh	PLK1 PBD inh	G9a block	Sfp PPTase inh	CCT chaperon mod	VDR inhibitor
Cc1ccc(/C=C/C(=O)Nc2sc3c(c2C#N)CCCC3)o1	-1%	-29%	u	40µM*	-2	-21%
COC(=O)/C(=C(/F)SCC(C)=O)C(F)(F)F	0%	x	16µM*	-5%	x	x
COC1(C)CC2C(CC1OC(=O)c1cc([N+](=O)[O-])cc([N+](=O)[O-])c1)C2(C)C (configuration not stated)	-4%[15.4 µM]	-13%	13µM*	u	0	-13%
CC(C)CN(CC(C)C)c1nnc(NC(=O)Nc2cccc(C(F)(F)F)c2)s1	x	x	u	x	x	8%
CCCCCOC(=O)c1ccc(OC(=O)c2sc3ncn(Cc4cccc(F)c4)c(=O)c3c2C)cc1	x	x	-5%[59 µM]	x	x	15%
COCC(=O)OCC(=O)c1cc(C)n(-c2ccc(Br)cc2)c1C	1%	17µM*	u	3%	1	-19%
C=C(C)C(=O)Nc1cccc(C2=NOC3(C2)C[C@H](C(N)=O)N(C(=O)COc2ccc(Cl)cc2)C3)c1 (some centres not stated)	-4%	24µM*	u	4%	2	-9%
CCOC(=O)CN1C(=O)c2ccccc2C1=O	2%	-2%	10%[12.7 µM]	25%	1	4%
COc1nccnc1NS(=O)(=O)c1ccc(N=Cc2c(C)[nH]n(-c3ccc(Cl)cc3)c2=O)cc1	1%	x	25µM*	13%	x	x
COc1ccc(NCc2nc3ccccc3n2CCOc2ccc(C)cc2)cc1	0%	-9%	14µM*	-9%	-4	-16%
Cc1cn(CC2COC(C)(C)O2)c(=O)[nH]c1=O (configuration not stated)	-2%	6µM*	-2%	23%	-2	-24%
CC(C)(C)c1ccc(C(=O)NCC(c2cccs2)S(=O)(=O)c2ccccc2)cc1 (configuration not stated)	x	x	22%[59 µM]	x	x	9%
O=C(Nc1ccc(S(=O)(=O)Nc2cnc3ccccc3n2)cc1)c1ccc(Cl)c([N+](=O)[O-])c1	0%	42µM*	x	31%	0	u
